Data published in PubChem BioAssay (NCATS).
Results filed as inconclusive are left out. Active and inactive are the calls of the source. Calls follow the shape of the dose curve; as a rule, active = well fitted cell-killing curve with a large enough effect; inconclusive = small, poorly fitted or top-dose-only effect, or effect the other way; inactive = flat fitted curve, though single readings scatter.

Legend:
Experiment in all cases: Primary qHTS to identify gynecologic anti-cancer compounds using libraries of approved drugs and bioactive compounds (AID 1345084); also: nearly all actives have a fitted effect of over 55% in size
Settings in all cases: Gynecologic cancer cell panel viability, ATPlite luminescence, 48 h; series mostly up to 57.5 µM
PA-1 = test system: PA-1
Procedure, shortened: (§1)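 Measured: luminescence after ATPlite addition (15 min, RT). Exposure: 48 h, 37 C, 5% CO2.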

SKOV3 = test system: SKOV3
Procedure, shortened: as §1

Tov-21-G = test system: Tov-21-G
Procedure, shortened: as §1

Tov112D = test system: Tov112D
Procedure, shortened: as §1
% is scaled to controls: 0 for no effect and ±100 for the full control effect.

CN1C(=O)N(c2cc(Cl)cc(Cl)c2)C(=O)[C@@]1(C)Cc1ccc(Br)cc1
inactive: Potency (PA-1) | Potency (SKOV3) | Potency (Tov-21-G) | Potency (Tov112D)

COC(=O)[C@@H](NC(=O)[C@H](CC(C)C)NC(=O)N(Cc1ccccc1)C[C@@H](O)[C@H](Cc1ccccc1)NC(=O)OC(C)(C)C)C(C)C
inactive: activity change, negative = cytotoxicity (PA-1) 4.66% [at 11.6 µM] | activity change, negative = cytotoxicity (SKOV3) 21.9% [at 11.6 µM] | activity change, negative = cytotoxicity (Tov-21-G) -1.16% [at 11.6 µM] | activity change, negative = cytotoxicity (Tov112D) 11% [at 11.6 µM]

C=CC1(C)CC2CCC3C(C)(C(=O)O)CCCC3(C)C2=CC1=O (stereo unspecified)
inactive: Potency (PA-1) | Potency (SKOV3) | Potency (Tov-21-G) | Potency (Tov112D)

CC(=O)O[C@H]1C[C@@]2(C)[C@@H](CC[C@H]3[C@@]4(C)C=CC(=O)[C@@H](C)[C@@H]4[C@H](OC(C)=O)C(=O)[C@@]32C)/C1=C(\CCC=C(C)C)C(=O)O
inactive: Potency (PA-1) | Potency (SKOV3) | Potency (Tov-21-G) | Potency (Tov112D)

CCc1cc(CC[C@]2(C3CCCC3)CC(O)=C(Cc3nc4nc(C)cc(C)n4n3)C(=O)O2)cc(CC)n1
inactive: Potency (PA-1) | Potency (SKOV3) | Potency (Tov-21-G) | Potency (Tov112D)

C=C1CCC2(OC1)OC1CC3C4CC=C5CC(O)CC(O[C@@H]6OC[C@H](OC(=O)C(O)C(C)CC)[C@H](O)[C@H]6O[C@@H]6O[C@@H](C)[C@H](O)[C@@H](O)[C@H]6O)C5(C)C4CCC3(C)C1C2C (stereo partly specified)
inactive: activity change, negative = cytotoxicity (PA-1) -0.0668% [at 11.6 µM] | activity change, negative = cytotoxicity (SKOV3) 6.52% [at 11.6 µM] | activity change, negative = cytotoxicity (Tov-21-G) 15.3% [at 11.6 µM] | activity change, negative = cytotoxicity (Tov112D) 19.2% [at 11.6 µM]

C[C@]1(OC(=O)/C=C/c2ccccc2)C[C@@H](O)[C@]2(O)C=CO[C@@H](O[C@@H]3O[C@H](CO)[C@@H](O)[C@H](O)[C@H]3O)[C@@H]21
inactive: Potency (PA-1) | Potency (SKOV3) | Potency (Tov-21-G) | Potency (Tov112D)

C[C@@H]1O[C@@H](OC2C(CO)OC(OCC3OC(OC(=O)[C@]45CCC(C)(C)CC4C4=CCC6[C@@]7(C)CC[C@@H](O)[C@](C)(C(=O)O)C7CC[C@@]6(C)[C@]4(C)CC5)C(O)C(O)C3O)C(O)C2O)[C@H](O)[C@H](O)[C@H]1O (stereo partly specified)
inactive: activity change, negative = cytotoxicity (PA-1) 29.2% [at 11.6 µM] | activity change, negative = cytotoxicity (SKOV3) 5.25% [at 11.6 µM] | activity change, negative = cytotoxicity (Tov-21-G) 6.16% [at 11.6 µM] | activity change, negative = cytotoxicity (Tov112D) 2.63% [at 11.6 µM]

C=C1CC[C@@H]2[C@](C)(CO)[C@H](O[C@@H]3O[C@H](CO)[C@@H](O)[C@H](O)[C@H]3O)CC[C@@]2(C)[C@@H]1C/C=C1/C(=O)OC[C@H]1O
inactive: Potency (PA-1) | Potency (SKOV3) | Potency (Tov-21-G) | Potency (Tov112D)

C/C(=C\C(=O)C[C@@]12C(=O)O[C@]3(C)CC[C@H]1C[C@H]23)C(N)=O
inactive: Potency (PA-1) | Potency (SKOV3) | Potency (Tov-21-G) | Potency (Tov112D)

CN1CCN(C(=O)c2cc3cc(Cl)ccc3[nH]2)CC1
inactive: Potency (PA-1) | Potency (SKOV3) | Potency (Tov-21-G) | Potency (Tov112D)

O=C1OC(c2ccc(O)cc2)C(O)=C1Cc1ccccc1 (stereo unspecified)
inactive: Potency (PA-1) | Potency (SKOV3) | Potency (Tov-21-G) | Potency (Tov112D)

COc1cnc(-n2cnc(C)n2)c2[nH]cc(C(=O)C(=O)N3CCN(C(=O)c4ccccc4)CC3)c12
inactive: Potency (PA-1) | Potency (SKOV3) | Potency (Tov-21-G) | Potency (Tov112D)

C[C@@H](NC(=O)c1cc(C(=O)N[C@@H](Cc2ccccc2)[C@H](O)CNC2CC2)cc(N(C)S(C)(=O)=O)c1)c1ccccc1
inactive: Potency (PA-1) | Potency (SKOV3) | Potency (Tov-21-G) | Potency (Tov112D)

C/C(=C\CC[C@H](CO)[C@@H]1CC[C@]2(C)C3=C(CC[C@@]12C)[C@@]1(C)CCC(=O)C(C)(C)C1CC3)C(=O)O (stereo partly specified)
inactive: Potency (PA-1) | Potency (SKOV3) | Potency (Tov-21-G) | Potency (Tov112D)

CC1(C)CC[C@]2(C(=O)O)CC[C@]3(C)C(=CCC4[C@@]5(C)C[C@H](O)[C@H](O[C@@H]6O[C@H](CO)[C@@H](O)[C@H](O)[C@H]6O)[C@@](C)(CO)C5[C@H](O)C[C@]43C)[C@@H]2C1 (stereo partly specified)
inactive: Potency (PA-1) | Potency (SKOV3) | Potency (Tov-21-G) | Potency (Tov112D)

O=S(=O)(O)c1ccc(Nc2ncnc3c2ncn3[C@@H]2O[C@H](CO)[C@@H](O)[C@H]2O)cc1
inactive: Potency (PA-1) | Potency (SKOV3) | Potency (Tov-21-G) | Potency (Tov112D)

CC(C)(O)[C@@H]1CC[C@]2(CO)[C@@H](O)CC[C@](C)(O)[C@H]2[C@@H]1O[C@@H]1O[C@H](CO)[C@@H](O)[C@H](O)[C@H]1O
inactive: Potency (PA-1) | Potency (SKOV3) | Potency (Tov-21-G) | Potency (Tov112D)

CC(=C\C(C)O)/C=C(\C)C(=O)CC1CC(CC(N)=O)CC(=O)O1 (stereo unspecified)
inactive: Potency (PA-1) | Potency (SKOV3) | Potency (Tov-21-G) | Potency (Tov112D)
